Source: PubChem BioAssay (EPA / NIEHS)
Several values for one entry are separate records, joined by “and”; a condition that tells them apart may be missing. Identical values can stand only once. Where a structure was tested more than once in an assay, its records may differ in their call. Activity calls are given as the source filed them. The calls were made as follows: active = hit-call score of the fitted dose curve at least 0.9, where 1 is the maximum; inactive = score below 0.9.

The compounds below were run on Interferon-inducible T-cell alpha chemoattractant (ITAC), CXCL11 (gene 6373) (assay: BSK_hDFCGF_ITAC: BioMAP Diversity Plus: hDFCGF Assay for Interferon-inducible T-cell alpha chemoattractant (ITAC) Biomarker Activity (AID 2284251)). Settings: primary human foreskin fibroblasts.
In short: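 I-TAC levels were read by ELISA on human dermal foreskin fibroblast primary cultures 24 h after dosing, analysed against DMSO in the positive direction. Cytotoxicity was assessed alongside by sulforhodamine B total-protein staining.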

Compound	AC50	outcome
O=C(O)C(F)(F)C(F)(F)C(F)(F)C(F)(F)C(F)(F)C(F)(F)C(F)(F)C(F)(F)C(F)(F)C(F)(F)F	5.59 µM (active)	–
COC(=O)Cc1ccccc1	–	inactive
CC(=O)OC(c1ccccc1)C(Cl)(Cl)Cl (stereo unspecified)	–	inactive
O=C(O)C(F)(F)C(F)(F)C(F)(F)C(F)(F)C(F)(F)C(F)(F)F	–	inactive
O=C(O)CCC(F)(C(F)(F)F)C(F)(F)F	5.95 µM (active)	inactive

What follows are compounds tested on Plasminogen activator inhibitor-1 (PAI1), SERPINE1 (gene 5054) (assay: BSK_KF3CT_PAI1: BioMAP Diversity Plus: KF3CT Assay for Plasminogen activator inhibitor-1 (PAI1) Biomarker Activity (AID 2284252)). Settings: primary human keratinocytes with fibroblasts.
Method: BSK_KF3CT is a cell-based, multiplexed-readout assay that uses keratinocytes and foreskin fibroblasts, a human skin primary cell co-culture, with measurements taken at 24 hours after chemical dosing in a 96-well plate.BSK_KF3CT_PAI1 is an assay component measured in the BSK_KF3CT assay. It measures PAI-1 antibody related to regulation of gene expression using ELISA technology.Data from the assay component BSK_KF3CT_PAI1 was analyzed at the endpoint, BSK_KF3CT_PAI1, in the positive analysis fitting direction relative to DMSO as the negative control and baseline of activity. Using a type of binding reporter, gain or loss-of-signal activity can be used to understand protein changes. To generalize the intended target to other relatable targets, this assay endpoint is annotated to the 'cytokine' intended target family, where the subfamily is 'plasmogen activator inhibitor'.
The levels of cell surface (or secreted, indicated by the prefix "s") biomarker endpoints were measured by ELISA. Overt cytotoxicity to cells in confluent adherent cultures (all systems other than the BT system) was assessed by measuring total protein levels using sulforhodamine B (SRB) staining in parallel cultures at the time of biomarker measurements, indicated as SRB endpoints. For proliferation assays for adherent cell types, individual cell types are cultured at sub-confluence and relative cell numbers quantified by SRB staining at time points optimized for each system (48 h: 3C and CASM3C systems; 72 h: BT and HDF3CGF systems; 96 h: SAg system). SRB was performed by staining cells with 0.1% SRB after fixation with 10% TCA and reading wells at 560 nm.Viability and proliferation of PBMC (T cells) was quantified by Alamar Blue reduction for the SAg and BT systems. For PBMC viability (referred to as PBMC Cytotoxicity within the assay endpoint names), cells were plated (75,000/well in a 96-well plate) and then chemical samples added for 1 h before addition of activators, SEB and TSST-1 (20 ng/mL final concentration each). Cells were incubated for 90 h. Then, Alamar Blue (20 uL/well) (Invitrogen, Cat DAL1100) was added for 6 h, and the plates were read with a fluorescence microplate reader at 546/580 nm (excitation/emission). For PBMC proliferation, cells were plated and activated as above but incubated for only 16 h prior to addition of Alamar Blue. Plates were read after 6 h.

Compound	AC50	outcome
O=C(O)C(F)(F)C(F)(F)C(F)(F)C(F)(F)C(F)(F)C(F)(F)C(F)(F)C(F)(F)C(F)(F)C(F)(F)F	2.66 µM (active) and 4.56 µM (active)	–
COC(=O)Cc1ccccc1	–	inactive
CC(=O)OC(c1ccccc1)C(Cl)(Cl)Cl (stereo unspecified)	–	inactive
O=C(O)C(F)(F)C(F)(F)C(F)(F)C(F)(F)C(F)(F)C(F)(F)F	–	inactive
O=C(O)CCC(F)(C(F)(F)F)C(F)(F)F	–	inactive
